Consider eleven compounds from PubChem BioAssay.

Active and inactive are the calls of the source.

A short description of assay [1]: compound effects on lung adenocarcinoma cell viability – A549, calcein-AM fluorescence, 48 h, basal, profiling panel (AID 1162). To be noted: higher = more signal.
A short description of assay [2]: compound effects on differentiated 3T3-L1 adipocyte viability – cell-based, 3T3-L1 adipocytes, calcein-AM fluorescence, 48 h, basal, profiling panel (AID 1163). The conditions noted are these: 3T3-L1 adipocytes viability, higher = more signal.
Assay [3] can be described thus: compound effects on hepatocellular carcinoma cell viability – HepG2, calcein-AM fluorescence, 48 h, basal, profiling panel (AID 1164). To be noted: higher = more signal.
A short description of assay [4]: compound effects on multiple myeloma cell viability – MM1S, calcein-AM fluorescence, 48 h, basal, profiling panel (AID 1165). The conditions noted are these: higher = more signal.
Assay [5] is described as follows: calcein-AM signal in unstimulated myeloma cells – cell-based, calcein-AM fluorescence, 48 h, PK04 Diversity Set, profiling panel (AID 1166).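 Note: cells grown under basal conditions without added stimulus.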 The conditions noted are these: RPMI8226 myeloma viability, higher = more signal.
The nature of assay [6]: JC-1 mitochondrial signal, unstimulated HepG2 cells – cell-based, JC-1 fluorescence, 24 h, 100 nL compound, profiling panel (AID 1167). The conditions noted are these: HepG2 mitochondrial potential, higher = more signal.
The nature of assay [7]: JC-1 mitochondrial signal, unstimulated adipocytes – cell-based, JC-1 fluorescence, 3T3-L1 adipocytes, 24 h, 100 nL compound, profiling panel (AID 1168). To be noted: JC-1 mitochondrial fluorescence, higher = more signal, called active from +8 up or from −8 down.
Assay [8] can be described thus: JC-1 mitochondrial signal, unstimulated myeloma cells – cell-based, JC-1 fluorescence, RPMI8226, 24 h, 100 nL compound, profiling panel (AID 1169). The conditions noted are these: JC-1 mitochondrial potential fluorescence, higher = more signal.
The nature of assay [9]: JC-1 mitochondrial signal, unstimulated MM1S myeloma – cell-based, JC-1 fluorescence, 24 h, 100 nL compound, profiling panel (AID 1170). To be noted: MM1S mitochondrial potential, higher = more signal.
The nature of assay [10]: resazurin metabolic signal in A549 cells – cell-based, resazurin fluorescence, 24 h, PK04 Diversity Set, profiling panel (AID 1171). The conditions noted are these: A549 viability, higher = more signal, called active from +8 up or from −8 down.
Note: test concentration not given here.

For the compound `CC1C=C(CCCO)C=C(C(=O)OCCS(C)(=O)=O)C(C(=O)OCCS(C)(=O)=O)=CN1Cc1cccc(OC(F)(F)F)c1` (stereo not given), the z-score is 0.114 in assay [1]; 0.606 in assay [2]; 1.23 in [3]; -0.289 in [4]; -0.226 in assay [5]; 1.27 in [6]. The z-score in assay [7] was -0.63 (inactive); in assay [8], 0.186; in assay [9] it was -0.0273; in [10], -0.0746 (inactive).

As for `COc1cc(C(O)C2C=CC3C(=O)N(C)C(=O)C3N2NC(=O)OC(C)(C)C)cc(OC)c1OC` (stereo not given), the z-score in assay [1] was -1.58; in assay [2], -0.785; in [3], -0.884; in assay [4], -2.19; in assay [5] it was -0.907; in [6], -1.66. Further, the z-score in assay [7] is -0.321 (inactive); in assay [8], -0.872; in assay [9], 0.415; in assay [10] it was -0.679 (inactive).

On to `C=CCOC(=O)[C@@H]1[C@H]2C(=O)O[C@H](c3ccccc3)[C@H](c3ccccc3)N2[C@H](c2ccc(OCCOC(=O)[C@@H]3C[C@@H]4C(=O)N5CCC[C@H]5C(=O)N4[C@@H]3c3cccc(OCCO)c3)cc2)[C@@]12C(=O)Nc1ccc(I)cc12`, for which the z-score in assay [1] is -0.283; in [2] it was 0.584; in assay [3], -1.27; in [4] it was -0.16; in assay [5], 0.583; in assay [6] it was -0.853. Also, the z-score in assay [7] is 0.272 (inactive); in assay [8], -0.661; in [9], -0.984; in assay [10], 0.592 (inactive).

In the case of `COc1ccc(C(=O)Nc2ccc(CN3C(=O)[C@]4(O[C@H](CCn5cc([C@H](O)c6ccccc6)nn5)[C@@H]([Si](C)(C)c5ccc(OC)cc5)[C@@H]4C)c4ccccc43)cc2)cc1`, the z-score in assay [1] was -0.0731; in assay [2], -0.145; in assay [3], -4.03; in [4], -2.67; in [5], -3.84; in assay [6], 1.48. For the same compound, the z-score was 0.374 (inactive) in assay [7], -1.12 in assay [8], -2.36 in assay [9] and -1.64 (inactive) in assay [10].

With `[N-]=[N+]=Nc1ccccc1[C@@H]1OC(c2ccc(OCCCO)cc2)=N[C@]1(CCS(=O)(=O)c1ccccc1)C(=O)NCc1ccccc1`, the z-score is 0.282 in assay [1]; 0.803 in assay [2]; 0.82 in assay [3]; -0.723 in assay [4]; -0.185 in assay [5]; 0.136 in assay [6]. For the same compound, the z-score in assay [7] is 3.88 (inactive); in assay [8] it was -1.03; in assay [9] it was -0.856; in assay [10] it was -0.725 (inactive).

In the case of `COCCCNC(=O)[C@]1(Cc2ccccc2)N=C(c2ccc(OCCCO)cc2)O[C@@H]1c1ccccc1N=[N+]=[N-]`, the z-score in assay [1] is -1.8; in assay [2] it was 1.77; in assay [3], -1.47; in assay [4], -1.78; in [5] it was -4.29; in assay [6] it was 1.29. The z-score is 0.235 (inactive) in assay [7], -1.1 in assay [8], -1.73 in [9] and -1.09 (inactive) in [10].

For `COCCCNC(=O)[C@]1(CCS(=O)(=O)c2ccccc2)N=C(c2ccc(OCCCO)cc2)O[C@@H]1c1ccccc1`, the z-score in assay [1] is 1.73; in assay [2], 0.151; in assay [3] it was 0.9; in assay [4], -0.223; in assay [5], -0.7; in assay [6], 2.64. In addition, the z-score in [7] was 0.0968 (inactive); in assay [8] it was -0.74; in assay [9] it was -0.801; in assay [10], -0.243 (inactive).

With `COC(=O)[C@@]1(Cc2ccccc2)[C@H]2c3cc(C(=O)N4CCCC4)n(Cc4ccc(OC(F)(F)F)cc4)c3C[C@H]2CN1C(=O)c1ccccc1`, the z-score in assay [1] was -0.975; in assay [2], -0.8; in [3], -1.56; in assay [4] it was -1.89; in assay [5] it was -2.47; in assay [6] it was 1.77. Also, the z-score in [7] is -1.42 (inactive); in [8], -0.717; in assay [9], -0.934; in assay [10], -1.46 (inactive).

`CCCCC(CC)C(O)C1C=CC2C(=O)NC(=O)C2N1Nc1ccccn1` (stereo not given): the z-score in [1] was 0.373; in assay [2], -0.131; in assay [3], 1.12; in [4] it was -0.11; in assay [5] it was 0.581; in [6] it was 0.0822. Also, the z-score in [7] was -0.506 (inactive); in assay [8], 0.713; in assay [9], -0.792; in assay [10] it was -0.858 (inactive).

Regarding `O=C(NCc1ccccc1)[C@]1(Cc2ccccc2)N=C(c2ccc(OCCCO)cc2)O[C@@H]1c1ccccc1`, the z-score in assay [1] is -2.44; in [2], 0.709; in [3] it was -1.83; in [4], -2.57; in assay [5], -4.2; in assay [6], 0.683. Besides, the z-score was 0.145 (inactive) in [7], -1.21 in assay [8], -1.24 in assay [9] and 0.0976 (inactive) in [10].

`O=C1N(CCS(=O)(=O)c2ccccc2)c2ccccc2[C@H]2OC(c3ccc(OCCCO)cc3)=N[C@@]12CCS(=O)(=O)c1ccccc1`: the z-score was 0.571 in assay [1]; 0.771 in assay [2]; 0.504 in assay [3]; 0.201 in assay [4]; -0.0504 in assay [5]; -0.38 in [6]. Also, the z-score in assay [7] is 2.29 (inactive); in assay [8], -0.371; in assay [9], -1.23; in [10], 0.789 (inactive).
